Source: publication PMC7862700, “An all-to-all approach to the identification of sequence-specific readers for epigenetic DNA modifications on cytosine”

Tests used:
Assay in all cases: DAPPL (digital affinity profiling via proximity ligation, sequencing); 10 mM Tris-HCl pH 7.5, 50 mM NaCl, 1 mM DTT, 4% glycerol, room temperature, 30 min; GST-TFs on glutathione beads, 16-mer random dsDNA library, 0.1% formaldehyde crosslink after washing; high values mean tight binding
[1] = target: T1, FLI1 (Homo sapiens, UniProt Q01543 1-452); details: protein: recombinant; tags: N-terminal GST; dsDNA, one strand shown
T1 sequence: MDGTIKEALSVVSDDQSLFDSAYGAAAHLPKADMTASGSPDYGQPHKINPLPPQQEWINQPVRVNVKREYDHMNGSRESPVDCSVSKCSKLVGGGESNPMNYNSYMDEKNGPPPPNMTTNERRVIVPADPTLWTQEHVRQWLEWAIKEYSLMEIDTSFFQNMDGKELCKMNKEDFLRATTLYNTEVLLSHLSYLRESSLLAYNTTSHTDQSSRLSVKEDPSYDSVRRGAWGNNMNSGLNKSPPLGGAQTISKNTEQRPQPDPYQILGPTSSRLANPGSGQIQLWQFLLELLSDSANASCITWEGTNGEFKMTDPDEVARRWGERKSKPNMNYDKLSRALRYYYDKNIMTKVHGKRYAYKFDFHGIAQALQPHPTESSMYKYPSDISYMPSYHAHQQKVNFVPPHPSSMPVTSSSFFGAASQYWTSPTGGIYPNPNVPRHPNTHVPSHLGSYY
In short: (§1)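 Sequencing on an Illumina NextSeq500 followed washing, crosslinking with 0.1% formaldehyde, proximity ligation (BsaI/T4 ligase, 1 h, 37 °C) and PCR amplification of pools that had been incubated for 30 min at room temperature with 200 nmole of a random double-stranded 16-mer DNA library in Tris/NaCl/DTT/glycerol buffer. Each pool held DNA-barcoded human transcription factors, expressed in yeast as GST fusions and captured on glutathione beads, plus a tag-only sample. Binding signal is a hexamer's read frequency for a factor divided by its frequency in the tag-only sample.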

[2] = target: T2, ELK1 (Homo sapiens, UniProt P19419 1-428); details: protein: recombinant; tags: N-terminal GST; dsDNA, one strand shown
T2 sequence: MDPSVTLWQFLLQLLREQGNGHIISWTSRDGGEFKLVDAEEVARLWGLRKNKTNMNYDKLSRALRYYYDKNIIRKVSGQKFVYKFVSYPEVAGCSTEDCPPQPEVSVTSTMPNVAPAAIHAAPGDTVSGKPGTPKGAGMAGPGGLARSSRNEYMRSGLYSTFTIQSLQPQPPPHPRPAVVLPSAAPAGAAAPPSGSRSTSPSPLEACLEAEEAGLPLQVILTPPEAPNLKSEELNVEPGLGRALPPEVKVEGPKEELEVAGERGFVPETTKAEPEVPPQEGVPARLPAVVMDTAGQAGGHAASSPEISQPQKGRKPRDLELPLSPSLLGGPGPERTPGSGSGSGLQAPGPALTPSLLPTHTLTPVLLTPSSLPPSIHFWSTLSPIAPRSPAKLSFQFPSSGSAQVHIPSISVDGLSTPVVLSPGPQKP
In short: as §1

[3] = target: T3, GABPA (Homo sapiens, UniProt Q06546 1-454); details: protein: recombinant; tags: N-terminal GST; dsDNA, one strand shown
T3 sequence: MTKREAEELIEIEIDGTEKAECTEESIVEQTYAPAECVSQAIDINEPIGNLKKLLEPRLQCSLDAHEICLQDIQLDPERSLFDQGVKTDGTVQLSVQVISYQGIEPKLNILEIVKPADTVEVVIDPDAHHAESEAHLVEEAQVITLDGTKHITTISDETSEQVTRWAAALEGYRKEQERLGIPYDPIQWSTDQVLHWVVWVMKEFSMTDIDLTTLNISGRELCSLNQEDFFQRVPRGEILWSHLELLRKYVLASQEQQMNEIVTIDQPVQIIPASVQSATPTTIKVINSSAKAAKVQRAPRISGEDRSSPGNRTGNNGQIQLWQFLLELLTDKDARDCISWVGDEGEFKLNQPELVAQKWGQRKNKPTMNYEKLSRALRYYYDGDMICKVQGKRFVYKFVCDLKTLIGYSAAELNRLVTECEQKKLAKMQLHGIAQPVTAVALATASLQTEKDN
In short: as §1

[4] = target: T4, ERG (Homo sapiens, UniProt P11308 1-479); details: protein: recombinant; tags: N-terminal GST; dsDNA, one strand shown
T4 sequence: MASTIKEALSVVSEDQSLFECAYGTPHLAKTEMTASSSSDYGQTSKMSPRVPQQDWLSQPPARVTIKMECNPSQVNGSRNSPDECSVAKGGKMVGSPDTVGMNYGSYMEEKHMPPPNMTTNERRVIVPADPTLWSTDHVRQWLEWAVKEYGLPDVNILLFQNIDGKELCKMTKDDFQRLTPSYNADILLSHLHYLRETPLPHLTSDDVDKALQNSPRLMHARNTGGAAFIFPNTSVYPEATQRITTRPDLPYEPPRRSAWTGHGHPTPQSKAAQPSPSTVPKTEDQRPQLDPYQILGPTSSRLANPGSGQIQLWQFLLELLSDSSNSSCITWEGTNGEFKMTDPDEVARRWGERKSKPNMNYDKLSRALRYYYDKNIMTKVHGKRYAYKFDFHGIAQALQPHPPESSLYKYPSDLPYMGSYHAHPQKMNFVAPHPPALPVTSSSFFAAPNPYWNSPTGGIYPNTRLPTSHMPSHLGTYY
In short: as §1

[5] = target: ELF1 (Homo sapiens, UniProt P32519 1-619); details: protein: recombinant; tags: N-terminal GST; dsDNA, one strand shown
Chain of ELF1 (P32519 whole entry): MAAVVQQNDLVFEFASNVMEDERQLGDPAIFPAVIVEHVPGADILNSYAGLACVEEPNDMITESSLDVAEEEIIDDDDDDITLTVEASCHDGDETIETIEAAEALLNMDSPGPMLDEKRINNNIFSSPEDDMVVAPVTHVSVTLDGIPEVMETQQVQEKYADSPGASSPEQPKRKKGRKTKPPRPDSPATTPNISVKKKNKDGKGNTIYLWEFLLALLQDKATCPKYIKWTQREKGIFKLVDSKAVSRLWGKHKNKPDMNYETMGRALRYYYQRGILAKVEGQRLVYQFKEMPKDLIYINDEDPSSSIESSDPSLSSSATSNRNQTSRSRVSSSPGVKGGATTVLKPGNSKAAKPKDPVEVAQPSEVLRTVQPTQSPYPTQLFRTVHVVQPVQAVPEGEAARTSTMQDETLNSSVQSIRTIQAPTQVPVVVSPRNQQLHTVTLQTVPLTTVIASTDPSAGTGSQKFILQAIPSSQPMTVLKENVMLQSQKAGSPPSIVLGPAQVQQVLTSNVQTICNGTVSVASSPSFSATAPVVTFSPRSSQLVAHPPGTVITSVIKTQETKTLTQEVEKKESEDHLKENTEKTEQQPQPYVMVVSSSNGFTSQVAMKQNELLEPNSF
In short: as §1

[6] = target: T5, EHF (Homo sapiens, UniProt Q9NZC4 1-300); details: protein: recombinant; tags: N-terminal GST; dsDNA, one strand shown
T5 sequence: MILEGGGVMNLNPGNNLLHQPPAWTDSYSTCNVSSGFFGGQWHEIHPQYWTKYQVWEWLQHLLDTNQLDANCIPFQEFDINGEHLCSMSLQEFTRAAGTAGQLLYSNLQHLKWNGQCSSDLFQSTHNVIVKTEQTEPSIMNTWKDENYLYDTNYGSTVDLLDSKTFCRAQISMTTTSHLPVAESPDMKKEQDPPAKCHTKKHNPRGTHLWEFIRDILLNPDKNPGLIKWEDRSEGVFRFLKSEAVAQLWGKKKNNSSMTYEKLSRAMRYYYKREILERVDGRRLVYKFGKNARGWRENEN
In short: as §1

[7] = target: SPI1 (Homo sapiens, UniProt P17947 1-270); details: protein: recombinant; tags: N-terminal GST; dsDNA, one strand shown
In short: as §1

[8] = target: SPIB (Homo sapiens, UniProt Q01892 1-262); details: protein: recombinant; tags: N-terminal GST; dsDNA, one strand shown
Chain of SPIB (Q01892 whole entry): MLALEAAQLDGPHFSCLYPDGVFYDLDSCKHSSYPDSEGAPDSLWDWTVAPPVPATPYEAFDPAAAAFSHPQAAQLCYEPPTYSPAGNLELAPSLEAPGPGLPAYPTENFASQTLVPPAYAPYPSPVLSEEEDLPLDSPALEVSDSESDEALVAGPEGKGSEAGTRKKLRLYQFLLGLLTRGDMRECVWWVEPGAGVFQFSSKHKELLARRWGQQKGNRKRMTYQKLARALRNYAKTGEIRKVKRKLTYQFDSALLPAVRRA
In short: as §1

[9] = target: T6, ELK3 (Homo sapiens, UniProt P41970 1-407); details: protein: recombinant; tags: N-terminal GST; dsDNA, one strand shown
T6 sequence: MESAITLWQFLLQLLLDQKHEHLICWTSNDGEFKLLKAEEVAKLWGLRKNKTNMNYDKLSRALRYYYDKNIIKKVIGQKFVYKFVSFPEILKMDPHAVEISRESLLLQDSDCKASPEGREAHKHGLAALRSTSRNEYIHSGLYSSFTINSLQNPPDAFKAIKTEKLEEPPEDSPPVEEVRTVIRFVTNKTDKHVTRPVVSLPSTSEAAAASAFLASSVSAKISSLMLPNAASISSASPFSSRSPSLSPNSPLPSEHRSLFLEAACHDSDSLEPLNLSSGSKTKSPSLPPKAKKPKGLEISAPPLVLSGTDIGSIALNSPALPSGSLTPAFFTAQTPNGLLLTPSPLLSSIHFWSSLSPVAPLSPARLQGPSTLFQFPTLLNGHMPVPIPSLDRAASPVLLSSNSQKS
In short: as §1

[10] = target: T7, FEV (Homo sapiens, UniProt Q99581 1-238); details: protein: recombinant; tags: N-terminal GST; dsDNA, one strand shown
T7 sequence: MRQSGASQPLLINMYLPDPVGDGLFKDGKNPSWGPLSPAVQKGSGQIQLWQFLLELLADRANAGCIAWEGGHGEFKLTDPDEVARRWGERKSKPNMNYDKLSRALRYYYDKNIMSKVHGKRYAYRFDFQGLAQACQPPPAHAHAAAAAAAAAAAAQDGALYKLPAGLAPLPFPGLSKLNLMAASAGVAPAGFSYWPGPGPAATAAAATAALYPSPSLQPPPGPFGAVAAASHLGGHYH
In short: as §1

[11] = target: ETV5 (Homo sapiens, UniProt P41161 1-510); details: protein: recombinant; tags: N-terminal GST; dsDNA, one strand shown
Chain of ETV5 (P41161 whole entry): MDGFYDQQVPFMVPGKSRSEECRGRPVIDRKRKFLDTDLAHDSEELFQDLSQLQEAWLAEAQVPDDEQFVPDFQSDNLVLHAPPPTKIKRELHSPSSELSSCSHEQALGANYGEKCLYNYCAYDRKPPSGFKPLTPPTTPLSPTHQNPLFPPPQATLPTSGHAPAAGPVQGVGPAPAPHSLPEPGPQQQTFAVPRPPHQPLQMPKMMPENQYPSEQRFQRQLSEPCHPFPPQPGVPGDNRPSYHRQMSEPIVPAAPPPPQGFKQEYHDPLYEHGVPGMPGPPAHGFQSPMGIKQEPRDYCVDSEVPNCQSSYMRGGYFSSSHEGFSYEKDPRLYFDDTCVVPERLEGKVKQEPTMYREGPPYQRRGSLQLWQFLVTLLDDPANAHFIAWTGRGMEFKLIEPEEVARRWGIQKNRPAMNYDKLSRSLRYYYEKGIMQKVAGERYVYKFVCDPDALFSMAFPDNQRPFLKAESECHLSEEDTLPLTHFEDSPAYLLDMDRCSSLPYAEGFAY
In short: as §1

[12] = target: HSF1 (Homo sapiens, UniProt Q00613 1-529); details: protein: recombinant; tags: N-terminal GST; chain copies: 3; dsDNA, one strand shown
Chain of HSF1 (Q00613 whole entry): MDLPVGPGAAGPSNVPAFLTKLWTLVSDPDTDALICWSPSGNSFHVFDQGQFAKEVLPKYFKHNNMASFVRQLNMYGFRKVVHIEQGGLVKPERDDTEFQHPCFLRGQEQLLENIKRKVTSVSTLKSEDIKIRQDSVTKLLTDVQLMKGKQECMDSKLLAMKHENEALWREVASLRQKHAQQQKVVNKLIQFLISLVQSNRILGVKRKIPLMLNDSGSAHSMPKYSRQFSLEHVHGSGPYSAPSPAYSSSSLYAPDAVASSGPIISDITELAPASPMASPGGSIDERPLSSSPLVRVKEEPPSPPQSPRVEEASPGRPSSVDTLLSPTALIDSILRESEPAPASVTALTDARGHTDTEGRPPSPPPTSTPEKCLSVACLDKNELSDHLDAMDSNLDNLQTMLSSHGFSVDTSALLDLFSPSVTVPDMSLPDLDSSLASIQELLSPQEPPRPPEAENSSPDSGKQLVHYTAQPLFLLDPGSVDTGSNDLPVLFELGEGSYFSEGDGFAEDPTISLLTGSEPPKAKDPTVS
In short: as §1

[13] = target: T8, SPIC (Homo sapiens, UniProt Q8N5J4 1-248); details: protein: recombinant; tags: N-terminal GST; dsDNA, one strand shown
T8 sequence: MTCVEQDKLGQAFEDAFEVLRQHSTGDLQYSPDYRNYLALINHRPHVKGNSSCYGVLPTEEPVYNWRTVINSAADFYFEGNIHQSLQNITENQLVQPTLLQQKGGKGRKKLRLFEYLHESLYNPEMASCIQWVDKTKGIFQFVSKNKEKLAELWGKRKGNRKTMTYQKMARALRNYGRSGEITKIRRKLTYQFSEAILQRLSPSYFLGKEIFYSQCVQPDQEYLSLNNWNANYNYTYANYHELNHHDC
In short: as §1

[14] = target: ELF4 (Homo sapiens, UniProt Q99607 1-663); details: protein: recombinant; tags: N-terminal GST; dsDNA, one strand shown
Chain of ELF4 (Q99607 whole entry): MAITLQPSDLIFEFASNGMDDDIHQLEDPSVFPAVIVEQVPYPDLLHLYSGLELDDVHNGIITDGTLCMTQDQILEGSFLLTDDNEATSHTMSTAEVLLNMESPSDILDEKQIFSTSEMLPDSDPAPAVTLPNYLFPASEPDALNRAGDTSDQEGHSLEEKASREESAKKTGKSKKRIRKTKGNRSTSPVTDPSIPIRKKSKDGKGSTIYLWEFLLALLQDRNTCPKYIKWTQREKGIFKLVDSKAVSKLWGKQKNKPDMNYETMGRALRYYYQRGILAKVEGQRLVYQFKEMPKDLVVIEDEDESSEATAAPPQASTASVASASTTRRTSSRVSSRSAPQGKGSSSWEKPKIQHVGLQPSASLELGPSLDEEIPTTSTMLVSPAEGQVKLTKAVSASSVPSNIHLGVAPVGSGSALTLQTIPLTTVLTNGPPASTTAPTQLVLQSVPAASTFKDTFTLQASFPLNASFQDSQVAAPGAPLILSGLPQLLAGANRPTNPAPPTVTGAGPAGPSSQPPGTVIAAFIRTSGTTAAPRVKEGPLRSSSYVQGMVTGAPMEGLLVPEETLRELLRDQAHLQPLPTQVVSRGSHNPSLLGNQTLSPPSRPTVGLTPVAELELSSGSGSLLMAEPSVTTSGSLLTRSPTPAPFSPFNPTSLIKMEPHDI
In short: as §1

[15] = target: T9, ELK4 (Homo sapiens, UniProt P28324-2 1-405); details: protein: recombinant; tags: N-terminal GST; dsDNA, one strand shown
T9 sequence: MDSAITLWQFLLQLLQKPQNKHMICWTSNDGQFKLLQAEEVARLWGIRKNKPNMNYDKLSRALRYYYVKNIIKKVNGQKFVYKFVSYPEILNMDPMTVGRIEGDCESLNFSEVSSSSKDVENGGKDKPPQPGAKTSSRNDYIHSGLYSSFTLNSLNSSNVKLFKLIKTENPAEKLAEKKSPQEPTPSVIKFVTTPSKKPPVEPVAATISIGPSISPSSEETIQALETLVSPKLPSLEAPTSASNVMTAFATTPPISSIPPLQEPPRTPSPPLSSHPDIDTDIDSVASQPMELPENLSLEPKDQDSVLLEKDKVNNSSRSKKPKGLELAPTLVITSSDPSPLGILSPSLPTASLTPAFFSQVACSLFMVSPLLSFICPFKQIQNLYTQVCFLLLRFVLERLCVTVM
In short: as §1

[16] = target: T10, ETV2 (Homo sapiens, UniProt O00321 1-342); details: protein: recombinant; tags: N-terminal GST; dsDNA, one strand shown
T10 sequence: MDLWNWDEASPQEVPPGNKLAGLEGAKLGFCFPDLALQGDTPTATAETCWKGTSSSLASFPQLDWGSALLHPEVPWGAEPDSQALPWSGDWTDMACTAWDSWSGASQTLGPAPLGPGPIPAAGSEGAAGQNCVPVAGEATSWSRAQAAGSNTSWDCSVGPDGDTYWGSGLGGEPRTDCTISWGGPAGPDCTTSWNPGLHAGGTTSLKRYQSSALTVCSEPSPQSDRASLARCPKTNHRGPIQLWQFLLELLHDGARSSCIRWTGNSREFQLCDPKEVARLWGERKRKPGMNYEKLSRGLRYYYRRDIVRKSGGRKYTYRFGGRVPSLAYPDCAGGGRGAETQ
In short: as §1

[17] = target: T11, ELF3 (Homo sapiens, UniProt P78545 1-371); details: protein: recombinant; tags: N-terminal GST; dsDNA, one strand shown
T11 sequence: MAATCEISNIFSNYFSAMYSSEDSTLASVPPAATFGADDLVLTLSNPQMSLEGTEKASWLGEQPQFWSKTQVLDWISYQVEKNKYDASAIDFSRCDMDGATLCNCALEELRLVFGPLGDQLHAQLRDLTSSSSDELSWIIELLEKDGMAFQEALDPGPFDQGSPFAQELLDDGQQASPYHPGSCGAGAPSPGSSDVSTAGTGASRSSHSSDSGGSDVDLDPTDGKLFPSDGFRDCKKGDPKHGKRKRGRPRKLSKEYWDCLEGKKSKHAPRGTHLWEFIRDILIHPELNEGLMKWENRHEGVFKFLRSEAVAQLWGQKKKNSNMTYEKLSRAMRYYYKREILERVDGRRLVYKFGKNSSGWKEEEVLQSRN
In short: as §1

[18] = target: CRX (Homo sapiens, UniProt O43186 1-299); details: protein: recombinant; tags: N-terminal GST; dsDNA, one strand shown
Chain of CRX (O43186 whole entry): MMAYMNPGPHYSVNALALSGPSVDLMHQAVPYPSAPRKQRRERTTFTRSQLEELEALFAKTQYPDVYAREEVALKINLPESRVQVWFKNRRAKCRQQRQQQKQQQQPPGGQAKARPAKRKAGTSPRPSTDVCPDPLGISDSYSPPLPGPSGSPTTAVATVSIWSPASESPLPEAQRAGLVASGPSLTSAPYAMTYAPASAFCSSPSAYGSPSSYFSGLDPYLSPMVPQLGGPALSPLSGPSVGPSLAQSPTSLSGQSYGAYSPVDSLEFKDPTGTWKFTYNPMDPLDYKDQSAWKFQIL
In short: as §1

[19] = target: ETV1 (Homo sapiens, UniProt P50549 1-477); details: protein: recombinant; tags: N-terminal GST; dsDNA, one strand shown
Chain of ETV1 (P50549 whole entry): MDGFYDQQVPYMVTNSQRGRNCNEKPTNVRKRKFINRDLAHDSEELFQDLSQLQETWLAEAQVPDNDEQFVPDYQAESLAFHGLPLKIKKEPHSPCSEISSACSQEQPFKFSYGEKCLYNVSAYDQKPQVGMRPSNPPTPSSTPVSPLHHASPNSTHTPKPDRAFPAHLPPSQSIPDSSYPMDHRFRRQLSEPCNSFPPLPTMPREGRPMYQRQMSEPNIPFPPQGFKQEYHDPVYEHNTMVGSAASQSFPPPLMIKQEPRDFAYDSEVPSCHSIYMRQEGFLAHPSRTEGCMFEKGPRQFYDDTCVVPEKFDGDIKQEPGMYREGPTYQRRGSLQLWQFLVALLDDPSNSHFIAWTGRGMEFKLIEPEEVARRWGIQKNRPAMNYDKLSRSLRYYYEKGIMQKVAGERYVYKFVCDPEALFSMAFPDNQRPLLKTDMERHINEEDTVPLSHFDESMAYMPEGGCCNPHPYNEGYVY
In short: as §1

AATATG
binding signal [1]: 1.12 fold enrichment (6-mer frequency, TF over GST control) | binding signal [2]: 1.13 fold enrichment (6-mer frequency, TF over GST control) | binding signal [3]: 1.15 fold enrichment (6-mer frequency, TF over GST control) | binding signal [4]: 1.15 fold enrichment (6-mer frequency, TF over GST control) | binding signal [5]: 1.17 fold enrichment (6-mer frequency, TF over GST control) | binding signal [6]: 1.09 fold enrichment (6-mer frequency, TF over GST control) | binding signal [7]: 1.15 fold enrichment (6-mer frequency, TF over GST control) | binding signal [8]: 1.19 fold enrichment (6-mer frequency, TF over GST control) | binding signal [9]: 1.19 fold enrichment (6-mer frequency, TF over GST control) | binding signal [10]: 1.12 fold enrichment (6-mer frequency, TF over GST control) | binding signal [11]: 1.2 fold enrichment (6-mer frequency, TF over GST control) | binding signal [12]: 1.12 fold enrichment (6-mer frequency, TF over GST control) | binding signal [13]: 1.28 fold enrichment (6-mer frequency, TF over GST control) | binding signal [14]: 1.16 fold enrichment (6-mer frequency, TF over GST control) | binding signal [15]: 1.18 fold enrichment (6-mer frequency, TF over GST control) | binding signal [16]: 1.07 fold enrichment (6-mer frequency, TF over GST control) | binding signal [17]: 1.21 fold enrichment (6-mer frequency, TF over GST control) | binding signal [18]: 1.1 fold enrichment (6-mer frequency, TF over GST control) | binding signal [19]: 1.13 fold enrichment (6-mer frequency, TF over GST control)
